Assay outcomes as filed in PubChem.
ELG1 DNA repair – ELG1-dependent DNA repair inhibition; HEK293T ELG1-luciferase reporter, luminescence, 16 h; DNA damage induced by 5-fluorouridine; Potency, µM (titrated, usually from 46.1 µM), for inactives: at the top dose activity change, negative = inhibition, usual class: inhibitors; 330,000 tested, 2.3% active; AID 504467; note: nearly all actives have a fitted effect of over 55% in size
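Luminescence from the luciferase reporter, measured 30 min after ONE-Glo reagent at room temperature, was the read-out. Beforehand, 2,000 cells per well were exposed for 16 hr at 37 °C to 5-fluorouridine together with compound or vehicle.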
TDP1 cell noCPT – qHTS for Inhibitors of human tyrosyl-DNA phosphodiesterase 1 (TDP1): qHTS in cells in absence of CPT. DT40 Tdp1-/- hTDP1 cells, no CPT, ATP luminescence, 48 h. Potency, µM (highest dose often 46.2 µM), for inactives: at the highest dose activity change, negative = growth inhibition, most hits filed as inhibitors. 420,000 tested, 15% active. AID 686978, 2013; note: nearly all actives have a fitted effect of over 55% in size
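Chicken DT40 Tdp1-/- cells complemented with human TDP1, screened without camptothecin (DMSO vehicle only), 400 cells/well. Compounds pin-transferred, cells incubated at 37 °C for at least 48 hr. Growth read as ATP-dependent luminescence (CellTiter-Glo, 30 min at RT).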
DT40 TDP1 CPT – DT40-hTDP1 cell growth loss with CPT. chicken DT40 Tdp1-/-;hTDP1 cells + 20 nM CPT, ATP luminescence, 48 h. Potency, µM (top dose mostly 46.2 µM), without a hit: at the highest dose activity change, negative = growth inhibition, actives largely listed as inhibitors. 420,000 tested, 12% active; note: nearly all actives have a fitted effect of over 55% in size
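Chicken DT40 Tdp1-/- cells stably complemented with human TDP1 were seeded at 400 cells/well in medium containing 20 nM camptothecin, exposed to pin-transferred compounds, and grown at 37 °C for at least 48 hr. Viability was read as ATP luminescence.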
12-LOX inh – inhibitors of human 12S-lipoxygenase ALOX12; P18054; purified 12hLO, xylenol orange hydroperoxide absorbance; Potency, µM (titrated, usually from 108 µM), inactives show at the top dose activity change, negative = inhibition, most hits filed as inhibitors; 580,000 tested, 1.1% active; AID 1671190
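Hydroperoxide product was detected by ferrous iron/xylenol orange as the 573 to 405 nm absorbance ratio. Arachidonic acid at 40 uM (final) was turned over for 30 min at room temperature by 150 nM human 12hLO, pH 7.0 Hepes buffer, after 15 min compound preincubation.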
VP16 counter – Gal4-VP16 reporter inhibition counter-screen; Potency, µM (top dose mostly 53.6 µM), for the others: at the top dose activity, negative = inhibition, hits mostly inhibitors; AID 2546; 310,000 tested, 3.5% active; Drosophila S2 Gal4-VP16 UAS-luciferase, luminescence, 20 h;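 note: Gal4-VP16 expression switched on by copper sulfate through the metallothionein promoter; nearly all actives have a fitted effect of over 50% in size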
RORgamma inh – blocks mouse ROR gamma transcriptional activity | P51450 | 310,000 tested, 5.4% active | Drosophila S2 Gal4-RORgamma UAS-luciferase reporter, 20 h | Potency, µM (top dose mostly 53.6 µM), for the others: at the top dose activity change, negative = inhibition, hits mostly inhibitors; note: nearly all actives have a fitted effect of over 60% in size
Target sequence (P51450 whole entry, looked up, the tested form may be a part): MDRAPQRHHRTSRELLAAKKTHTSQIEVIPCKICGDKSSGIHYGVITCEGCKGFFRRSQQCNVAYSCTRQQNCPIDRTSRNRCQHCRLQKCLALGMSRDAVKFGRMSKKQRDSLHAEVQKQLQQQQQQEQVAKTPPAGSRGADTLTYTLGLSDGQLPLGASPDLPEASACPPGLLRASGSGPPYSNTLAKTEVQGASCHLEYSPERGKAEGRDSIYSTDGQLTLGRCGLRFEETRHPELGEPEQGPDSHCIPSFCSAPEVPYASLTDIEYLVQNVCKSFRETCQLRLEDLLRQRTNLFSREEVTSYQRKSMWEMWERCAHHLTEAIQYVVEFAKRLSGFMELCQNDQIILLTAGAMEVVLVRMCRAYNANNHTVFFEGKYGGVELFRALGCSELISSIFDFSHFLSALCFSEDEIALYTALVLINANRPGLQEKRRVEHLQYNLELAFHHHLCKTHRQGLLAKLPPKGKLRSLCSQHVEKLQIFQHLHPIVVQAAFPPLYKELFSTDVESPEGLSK
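Schneider cells (Drosophila), stable Gal4 DBD–ROR gamma + UAS-luc; 1 hr cmpd preincubation; Cu2+ induction 700 uM final; 20 hr ambient; luminescence.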
* marks the source's active call; other numbers are inactive results; ? = inconclusive; . = not tested or not shown; [ ] = dose if it differs, or a comment. In the library only some 15% were active in any assay of this set; here they are far more common. Calls come from the whole dose curve; as a rule, active = well fitted curve in the direction sought with a large enough effect; inconclusive = small, poorly fitted or top-dose-only effect, or another doubt; inactive = no such curve, though single readings can be large; an effect the other way counts as inactive or inconclusive. % is set by controls: 0 for no effect and ±100 for the full control effect; potency is the fitted concentration of half-maximal effect.

SMILES	ELG1 DNA repair	TDP1 cell noCPT	DT40 TDP1 CPT	12-LOX inh	VP16 counter	RORgamma inh
C=CCNCc1cccc(Br)c1	.	.	.	-20%	.	.
C(=C\c1nc(-c2ccccc2)no1)/c1ccccc1	?	8%	-30%	7%	-21%	-25%
Cc1cccc(OCC(=O)NCC(=O)N/N=C/c2ccccc2)c1	1%	-20%	6%	6%	-3%	-10%
COc1ccc(-n2c(C)cc(C(=O)COC(=O)Cc3n[nH]c(=O)c4ccccc34)c2C)cc1	?	9.2µM*	12µM*	-12%	?	-8%
COc1ccc(S(=O)(=O)NCc2cccnc2)cc1	-4%	3%	-18%	49%	4%	-6%
CNC(=O)c1ccc2nc(-c3cccc(C)c3)c(-c3cccc(C)c3)nc2c1	.	10µM*	11µM*	.	.	.
CCCN(CC(=O)Nc1ccc(Cl)cc1Cl)C(=O)/C=C/c1cc(OC)ccc1OC	?	29µM*	?	-9%	-7%	?
COCc1cc(/C=N\NC(=O)COc2ccc(Cl)cc2)ccc1OC	-8%	?	2%	-10%	-4%	-1%
COCCCNC(=O)c1ccc(-n2c(-c3ccccc3)cc3c2CCCCC3)cc1	.	?	?	-12%	.	.
CC(C)Cn1nc(C(=O)Nc2nnc(Cc3ccccc3)s2)c2ccccc2c1=O	.	.	.	-15%	.	.
CN=C1S/C(=C\c2cc(C)n(-c3ccccc3F)c2C)C(=O)N1C	?	23µM*	15µM*	?	18µM*	?
O=C(Cc1ccsc1)NC1CCCN(c2cc(-c3ccc(F)cc3)[nH]n2)C1 (configuration not stated)	.	.	.	22%	.	.
Cc1ccc(N2CCN(c3nc4ccccc4c4nnc(C)n34)CC2)c(C)c1	.	-10%	-7%	-19%	.	.
O=C(NCc1ccncc1)c1cccc(S(=O)(=O)N2CCc3ccccc32)c1	?	?	21µM*	-10%	.	.
O=C(Nc1ccc2[nH]c(=O)[nH]c2c1)c1nn(-c2ccc(F)cc2)c2c1CCCC2	.	.	.	-4%	.	.
CCN1c2cc(C(=O)N3CCN(c4ccc(OC)cc4)CC3)ccc2C(=O)N2CCCCC21 (configuration not stated)	.	.	.	0%	.	.
O=C(N/N=C/c1cc([N+](=O)[O-])ccc1O)c1cccc2ccccc12	?	.	.	378%	2.2µM*	2.8µM*
Cc1cc(N2CCN(C(=O)c3ccco3)CC2)c2ccccc2n1	-9%	-14%	-15%	122%	-10%	-3%
CCS(=O)(=O)c1ncc(Cl)c(C(=O)NCc2ccccc2)n1	.	2.3µM*	?	-14%	.	.
CCn1cc(CNC(=O)c2cc(-c3ccc(C)cc3)nc3ccc(Br)cc23)c(C)n1	.	13µM*	6.5µM*	-23%	.	.
O=C(NCC(c1ccc(F)cc1)N1CCOCC1)c1cccc(Br)c1 (configuration not stated)	2%	?	?	-4%	16%	13%
O=C(CBr)N1CCc2ccccc2C(c2ccccc2)C1 (configuration not stated)	-6%	2.6µM*	2.6µM*	0%	0%	?
COc1ccc(-c2sc3ccc(N4CCOCC4)cc3c2C#Cc2ccsc2)cc1	2%	?	18µM*	-24%	.	.
Cc1ccc(NC(=O)CN(C)C(=O)C(C)N(C)Cc2ccccc2F)cc1 (configuration not stated)	.	.	.	-6%	.	.
CN1CCN(c2ncnc3c2c(-c2ccccc2)cn3-c2ccc(F)cc2)CC1	-11%	5.2µM*	18µM*	-29%	-11%	24%
SMILES	ELG1 DNA repair	TDP1 cell noCPT	DT40 TDP1 CPT	12-LOX inh	VP16 counter	RORgamma inh
COc1ccccc1C(=O)N1CCC2(CC1)NC(=O)N(Cc1ccc(F)cc1)C2=O	.	.	.	19%	.	.
CCOc1ccc(C(=O)Nc2cccc(NC(=O)c3ccc(C(C)(C)C)cc3)c2)cc1Br	.	5.8µM*	?	-21%	.	.
CCCc1nc2ccccc2c(=O)n1CC(=O)c1ccccc1	8%	-26%	?	0%	-16%	11%
CCOC(=O)c1cc(-c2ccc(F)cc2)n(CC(=O)NC2CCCCC2)c1C	.	?	-26%	-29%	.	.
CCCCn1c2ccccc2c2nnc(SCCN3CCCCC3)nc21	5%	16µM*	?	0%	-17%	-2%
COc1ccc(Br)cc1CN(C)CC(=O)Nc1c(Cl)cccc1Cl	-4%	23µM*	?	11%	-6%	16%
CCc1nc(Nc2ccc(OC)c(OC)c2)c2nnn(Cc3ccccc3Cl)c2n1	13µM*	16µM*	-114%	-13%	?	?
Cc1ccc2c(C)nc(Nc3nc(CSc4nc5ccccc5[nH]4)cc(=O)[nH]3)nc2c1	4.6µM*	12µM*	12µM*	4%	5.6µM*	?
O=C(Nc1ccccc1)N1CCC(c2ccccc2)C1 (configuration not stated)	?	0%	0%	2%	0%	-11%
COCCNc1nnc(SCC(=O)NNC(=O)c2ccccc2)s1	13%	?	?	5%	8%	-2%
Cc1cc(Br)c(S(=O)(=O)NCc2ccncc2)cc1C	?	7.3µM*	5.8µM*	3%	.	.
CN1CCN(C(c2ccccn2)c2cc(Cl)c3cccnc3c2O)CC1 (configuration not stated)	2%	6.5µM*	6.5µM*	?	5µM*	1.4µM*
O=C1NC(=O)N(Cc2ccccc2F)C1=O	2%	-7%	2%	?	2%	1%
O=C(/C=C/c1ccco1)c1ccc(O)cc1	?	.	.	.	-8%	?
CCn1c2ccccc2c2cc(CN3CCN(S(=O)(=O)Cc4ccccc4)CC3)ccc21	-19%	15µM*	?	?	-4%	3%
COc1ccc(CCNC(=S)NC(=O)c2ccc(Br)cc2)cc1OC	?	?	?	28µM*	?	13µM*
COc1ccc(C(=O)NC2CCCc3ccccc32)c(OC)c1OC (configuration not stated)	-23%	21µM*	18µM*	-8%	6%	24%
CNc1ncncc1-c1c(C)noc1C	.	25%	?	?	-3%	11%
Cn1ccc2c(N3c4ccccc4CCc4ccccc43)cc3c(c21)C1CCC3O1 (configuration not stated)	.	21µM*	23µM*	?	.	.
